Source: PubChem BioAssay (NCI)
This is part of a sample that, as a whole, favours compounds with a hit. Of some 79,000 tested, about 15% had one in any assay. Unmarked numbers belong to inactive results. Calls of active or inactive are those of the source. No stated cut-off is given here; in the data, active means growth inhibition above about 70%; inactive means the rest.

Assays:
[1] = NCI Yeast Anticancer Drug Screen. Data for the rad50 strain (AID 155);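 further: 0% = growth of vehicle-only cultures of the same strain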; details: S. cerevisiae rad50 strain growth inhibition; at 50.0 µM; active compounds read high
Procedure, shortened: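 Growth of the mutant yeast was measured after compound exposure and referenced to vehicle-treated cultures.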

[2] = NCI Yeast Anticancer Drug Screen. Data for the mec2-1 strain (AID 157); details: S. cerevisiae mec2-1 strain, at 50.0 µM, active compounds read high
Procedure, shortened: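 Yeast mec2-1 mutant treated with compound. Readout: growth inhibition vs vehicle controls.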

[3] = NCI Yeast Anticancer Drug Screen. Data for the sgs1 mgt1 strain (AID 161);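 further: 0% = growth of cultures given vehicle only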; details: S. cerevisiae sgs1 mgt1 strain, at 50.0 µM, active compounds read high
Procedure, shortened: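 Read-out: growth inhibition vs vehicle controls. Cells: mutant yeast strain deficient in DNA damage repair.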

[4] = NCI Yeast Anticancer Drug Screen. Data for the cln2 rad14 strain (AID 165);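 further: 0% = growth equal to vehicle treated cultures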; details: S. cerevisiae cln2 rad14 strain, at 50.0 µM, active compounds read high
Procedure, shortened: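 cln2 rad14 yeast strain; compound exposure; growth inhibition read vs vehicle controls.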

[5] = NCI Yeast Anticancer Drug Screen. Data for the bub3 strain (AID 167); details: S. cerevisiae bub3 mutant strain, at 50.0 µM, active compounds read high
Procedure, shortened: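 Whole-cell yeast assay. The mutant strain was incubated with compounds, and growth inhibition was determined by comparison with vehicle-treated cells.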

[6] = NCI Yeast Anticancer Drug Screen. Data for the mlh1 rad18 strain (AID 175); details: S. cerevisiae mlh1 rad18 strain growth inhibition; at 50.0 µM; active compounds read high
Procedure, shortened: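 Yeast w/ defined DNA-repair lesions; compound exposure; growth vs vehicle controls → % inhibition.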

SMILES | growth inhibition [1] | growth inhibition [2] | growth inhibition [3] | growth inhibition [4] | growth inhibition [5] | growth inhibition [6]
Cc1cn(CC(O)c2cc3ccccc3[nH]2)c(=O)[nH]c1=O (stereo unspecified) | 9.7% | 13.6% | -0.1% | 12.1% | 9.65% | 7.15%
Oc1cc2ccc3c(c2cc1O)CCc1cn[nH]c1-3 | 7.1% | 9.25% | 17.5% | -0.55% | 15.8% | 15.5%
COc1ccccc1N=Nc1c(O)n(-c2ccccc2OC)c(=S)n(-c2ccc(I)cc2)c1=O | 96% (active) | 96.2% (active) | 96% (active) | 92.8% (active) | 95.2% (active) | 96.7% (active)
O=C(C[n+]1ccccc1)c1ccc([N+](=O)[O-])cc1 | -3.35% | -2.2% | -4.45% | -30.1% | -6.7% | 38.7%
CS(=O)(=O)OCC(Cc1ccccc1)N1C(=O)c2ccccc2C1=O (stereo unspecified) | 1.3% | 4.05% | 17.9% | 12.2% | 26.9% | 34.1%
FC(F)(F)c1cc(C2SCc3nc4ccccc4n32)cc(C(F)(F)F)c1 (stereo unspecified) | -5.25% | -23% | -7.9% | 6.95% | -4.35% | -17.4%
NNC(=O)C(CSC(c1ccccc1)(c1ccccc1)c1ccccc1)NC(=O)OCc1ccccc1 (stereo unspecified) | 87.1% (active) | 86% (active) | 94.8% (active) | 83.6% (active) | 89% (active) | 95.2% (active)
O=C(O)c1cc2cc(O)ccc2[nH]1 | 2.6% | 3.6% | 20.9% | 3% | 10.4% | -5.25%
O=C(Cc1ccccc1)N/N=C\Cc1ccccc1 | -4.85% | 22.8% | 20.8% | -14.1% | -2.35% | 2.25%
BrCCOC(OCCBr)(c1ccccc1)c1ccccc1 | 19.8% | -10.9% | 2.3% | 11.5% | 4.95% | 6.3%
Cc1cc2ccccc2n1CC(=O)N1CCCC1 | -14.8% | -28.6% | -23.6% | 0.8% | 15.9% | -11.8%
O=C1C(=Cc2ccc([N+](=O)[O-])cc2)C(=O)c2ccccc21 | 28.9% | 36.6% | 22.1% | 24.1% | 0.15% | 85.5% (active)
CCC1SCC(=O)N1c1nncs1 (stereo unspecified) | 4.75% | 18.9% | 4.55% | -8.6% | 2.75% | 2.95%
CN(C)Cc1cc(C(C)(C)C)cc(CN(C)C)c1O | -4% | -6.2% | -13% | -20.1% | -36.4% | -0.05%
O=C(O)c1ccc(O)cn1 | -4.8% | -7.05% | 2.55% | 6.7% | 3.3% | 2.55%
O=C1C2C3C=CC(C2C(=O)N1CCl)C1C2C(=O)N(CCl)C(=O)C2C31 (stereo unspecified) | 4.2% | 21.1% | 7.85% | -5.85% | 13.6% | 18.7%
CC(O)CN=Cc1ccccc1 (stereo unspecified) | -16.6% | 21.9% | -11.2% | -41.4% | -11.5% | -18.8%
Cc1ccc(C(=O)CCN2CCOCC2)c(C)c1 | 40.1% | 5.55% | 26.6% | -4.65% | 29.1% | 31%
CCOC(=O)CNC(N)=O | 33.6% | 15.3% | -19.5% | 19.4% | 23.8% | 5.2%
Clc1ccccc1/C=C/c1ccnnc1 | 15.8% | 18.6% | -3.65% | 7% | 1.35% | 12.8%
CC1=CC[N+](C)(C)C(C(N)=O)C1 (stereo unspecified) | -5% | -12.8% | -17.2% | 9.95% | 20.9% | -18.1%

SMILES | growth inhibition [1] | growth inhibition [2] | growth inhibition [3] | growth inhibition [4] | growth inhibition [5] | growth inhibition [6]
O=c1[nH]nc(SCc2ccccc2)c(=O)[nH]1 | -18.1% | -3.5% | -16.6% | -5.8% | 0% | -18.9%
NC(=O)c1c[n+]([O-])ccc1[N+](=O)[O-] | 40.1% | 5.3% | 34.8% | 28.1% | -14.8% | 18.2%
O=C1C2=Cc3ccccc3OC2(O)Oc2ccccc21 (stereo unspecified) | 8.1% | 6.4% | -3.35% | 3.35% | 1.8% | -73.2%
CCOC(=O)C1=NN(c2ccccc2)C(=O)/C1=C\N1CC(=O)NC1=S | -19.4% | -14.2% | -31.5% | -10.2% | 9.85% | -32.1%
Cc1nc(N)nc(C)c1Cl | -2.15% | 3.4% | 3.85% | 5.2% | -5.9% | -1.85%
CCOC(=O)NC(Nc1ccc(F)c(F)c1)(C(=O)OCC)C(F)(F)F (stereo unspecified) | 5.4% | -1.3% | -9.1% | 15.4% | 9.75% | 39.5%
CCCCc1nc(CCCC)nc(CCCC)n1 | -6.75% | -14.2% | -12.8% | -2.45% | -2.8% | 1.15%
N#CC(NNC(=O)c1ccccc1O)c1cccc(O)c1 (stereo unspecified) | 10.8% | -0.25% | 10.6% | -6.7% | 25.7% | -25%
CSc1nc(=O)[nH]c2c1[nH]c(=O)n2-c1ccccc1 | 1.2% | 5.85% | -6.35% | -15.7% | 8.3% | -9.05%
Cc1ccc(O)c(C(=O)c2ccccc2C(=O)O)c1 | 15% | -11.9% | -6.95% | 44.4% | 4.9% | 22.4%
Cc1nc(NCCNCCO)nc2c1C(=O)Nc1ccccc1N2 | -43.9% | -50.8% | -7.65% | -5.3% | -3.9% | -38.8%
OCC1NC(CO)C(O)C1O (stereo unspecified) | 6.5% | 8.1% | 6.5% | 1.05% | 9.2% | 11.2%
COC(=O)CCCC1(CCCC(=O)OC)CCCCCCCCC(CCCC(=O)OC)(CCCC(=O)OC)C(=O)C1=O | 21.8% | 36.9% | 37.2% | 45.5% | 35.8% | 47.6%
Cc1ccc2c(c1)sc(C)[n+]2CCO | -19.9% | -19.5% | -38.8% | -5.65% | -9.65% | -18.4%
CCCCCCCCCCCCCC/C(C(=O)OC)=C(/O)C(=O)OCC | -40.4% | -30.4% | -27.6% | -17.2% | -57.8% | -19.9%
O=C(NCCN1CCCCC1)c1cccc(I)c1 | 2.45% | -4.85% | 15.5% | 28.3% | 8.15% | 16%
CC(O)(c1ccc(OCCC[N+](C)(C)C)cc1)C(C)(O)c1ccc(OCCC[N+](C)(C)C)cc1 (stereo unspecified) | -25.5% | -17.1% | -39% | 12.9% | -16.9% | -27.6%
COc1ccc(C(=O)Cc2ccc3ccccc3n2)cc1 | -4.75% | 16.7% | -6.8% | -24.9% | -10.8% | 4.45%
c1cc(Sc2nc(Sc3ccncc3)nc(Sc3ccncc3)n2)ccn1 | 5.15% | 8.6% | 14.8% | 39.2% | -9.7% | -7.25%
O=C1NC2=NN=C(c3ccc(Br)cc3)CN2NC12c1ccccc1-c1ccccc12 | -21.6% | -15.8% | -13.8% | 21.6% | -14.2% | 4.2%
